# Laboratory results from PubChem BioAssay (Tox21).
# “And” between values parts separate entries of the source, which are not always exact repeats. Equal values may be shown once. Unmarked numbers belong to inactive results. Records with an inconclusive call do not appear. Entries that show only a call come without a potency. The source made the active and inactive calls. Unless noted, the call rests on the fitted dose curve; in most records, active means well fitted curve in the direction sought with a large enough effect in the repeat runs; inconclusive means weak or mixed curves; inactive means flat fitted curve, though single readings scatter.
# What was measured:
# [1] = qHTS assay to test for compound auto fluorescence at 535 nm (green) in HEK293 cells (AID 720680); further: potency means the concentration at half of the fitted maximal effect
# [2] = qHTS assay to test for compound auto fluorescence at 460 nm (blue) in HEK293 cell free culture (AID 720681)
# How it was run: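 Blue fluorescence (Ex 405/Em 460 nm, triamterene-equivalent) was read immediately after pin transfer of compound or DMSO into medium (DMEM, 10% FBS) without cells.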
# [3] = qHTS assay to test for compound auto fluorescence at 535 nm (green) in HEK293 cell free culture (AID 720682); further: potency means the concentration at half of the fitted maximal effect
# How it was run: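 Green-label autofluorescence (485 nm excitation, 535 nm emission) measured on compound added to cell-free culture medium (DMEM, 10% FBS). Output is expressed relative to fluorescein.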
# [4] = qHTS assay to test for compound auto fluorescence at 590 nm (red) in HEK293 cell free culture (AID 720683)
# How it was run: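 Red-channel autofluorescence of compounds in culture medium (DMEM, 10% FBS), no cells, measured at 540/590 nm. Rose Bengal sodium is the reference fluorophore for equivalence.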
# [5] = qHTS assay to test for compound auto fluorescence at 590 nm (red) in HepG2 cell free culture (AID 720684)
# How it was run: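 Steps: dispense MEM/10% FBS medium, no cells; pin compound or DMSO vehicle; read red channel, Ex/Em 540/590 nm. Output given as Rose Bengal sodium equivalents.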
# [6] = qHTS assay to test for compound auto fluorescence at 460 nm (blue) in HepG2 cell free culture (AID 720685)
# How it was run: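 Compound (23 nL) or DMSO pinned into cell-free MEM with 10% FBS; blue fluorescence read at 405/460 nm excitation/emission, expressed as auto-fluorescence equivalency to triamterene.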
# [7] = qHTS assay to test for compound auto fluorescence at 535 nm (green) in HepG2 cell free culture (AID 720686); further: potency means the concentration at half of the fitted maximal effect
# [8] = qHTS assay to test for compound auto fluorescence at 460 nm (blue) in HepG2 cells (AID 720687)
# How it was run: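 Blue-channel autofluorescence (Ex/Em 405/460 nm, triamterene-equivalent) was measured after 1 hr compound exposure at 37 C, 5% CO2. Cells were HepG2, plated overnight at 37 C in MEM plus 10% FBS.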
# [9] = target: Glucocorticoid receptor (Homo sapiens) (UniProt P04150); test: qHTS assay to identify small molecule agonists of the glucocorticoid receptor (GR) signaling pathway (AID 720691; active means well fitted activation curve with a large enough effect in the signal ratio in the repeat runs, not every such curve was filed as active; the % refers to the signal ratio)
# Sequence of Glucocorticoid receptor (Homo sapiens) (P04150 whole entry, looked up): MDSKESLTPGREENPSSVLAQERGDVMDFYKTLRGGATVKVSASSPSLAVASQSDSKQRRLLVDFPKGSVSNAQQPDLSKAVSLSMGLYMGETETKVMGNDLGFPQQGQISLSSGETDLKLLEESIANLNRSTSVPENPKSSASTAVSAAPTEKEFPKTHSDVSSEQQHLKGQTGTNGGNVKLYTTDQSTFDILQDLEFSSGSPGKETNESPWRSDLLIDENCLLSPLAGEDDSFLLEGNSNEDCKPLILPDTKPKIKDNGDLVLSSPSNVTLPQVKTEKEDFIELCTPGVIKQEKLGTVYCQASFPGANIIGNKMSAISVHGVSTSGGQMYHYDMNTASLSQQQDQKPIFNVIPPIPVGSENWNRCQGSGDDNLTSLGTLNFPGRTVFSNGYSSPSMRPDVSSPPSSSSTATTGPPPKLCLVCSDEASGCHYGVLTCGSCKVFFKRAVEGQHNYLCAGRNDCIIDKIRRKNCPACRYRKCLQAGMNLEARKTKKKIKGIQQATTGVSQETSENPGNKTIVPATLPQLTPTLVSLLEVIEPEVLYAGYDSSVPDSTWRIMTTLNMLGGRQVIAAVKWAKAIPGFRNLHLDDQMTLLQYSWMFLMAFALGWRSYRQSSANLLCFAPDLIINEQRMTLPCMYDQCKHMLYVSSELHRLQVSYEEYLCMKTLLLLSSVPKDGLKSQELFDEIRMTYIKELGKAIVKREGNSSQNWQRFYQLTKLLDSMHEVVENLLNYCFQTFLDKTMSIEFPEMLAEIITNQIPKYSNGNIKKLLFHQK
# How it was run: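 Reporter read-out: fluorescence intensity following 2 h room-temperature LiveBLAzer B/G FRET substrate loading. Prior step: GR-bla HeLa cells held 4 h, then treated 18 h at 37 C.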
# [10] = target: Glucocorticoid receptor (Homo sapiens) (UniProt P04150); test: qHTS assay to identify small molecule antagonists of the glucocorticoid receptor (GR) signaling pathway (AID 720692; active means well fitted inhibition curve with a large enough effect in the signal ratio in the repeat runs, not every such curve was filed as active; the % refers to the signal ratio)
# How it was run: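 Dexamethasone (5 nM final) stimulated a stably integrated GRE-beta-lactamase reporter in HeLa cells during 18 h co-incubation with compounds; signal was quantified as fluorescence intensity of B/G FRET substrate after 2 h.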
# Tags describe the fitted curve by direction and shape or compound fluorescence and quenching.
Compound,Potency [1],Potency [2],Potency [3],outcome [4],outcome [5],Potency [6],Potency [7],Potency [8],Potency [9],Potency [10]
COc1ccc(CCN(C)CCCC(C#N)(c2ccc(OC)c(OC)c2)C(C)C)cc1OC (centres undefined),inactive,inactive,inactive,inactive,inactive,inactive,inactive,inactive,–,–
CC(C)CCOC(=O)c1ccc(N(C)C)cc1,inactive,inactive,inactive,inactive,inactive,inactive,inactive,inactive,–,–
CN1C(=O)c2ccc([N+](=O)[O-])cc2C1=O,inactive,inactive,inactive,inactive,inactive,inactive,inactive,inactive,–,–
CN(C)c1ccc(C(=C2C=CC(=[N+](C)C)C=C2)c2ccccc2)cc1,inactive,inactive,inactive,inactive,inactive,inactive,inactive,inactive,inactive,–
CC(=O)C1=C(C)[C@@H]2C[C@@]3(C1)[C@H](C)CC[C@H]3C2(C)C,inactive,inactive,inactive,inactive,inactive,inactive,inactive,inactive,–,–
Cc1cc(OCCOCC[N+](C)(C)Cc2ccccc2)ccc1C(C)(C)CC(C)(C)C,inactive,inactive,inactive,inactive,inactive,inactive,inactive,inactive,–,–
O=S(=O)(O)c1ccc2nc(-c3ccccc3)[nH]c2c1,inactive,inactive,inactive,inactive,inactive,inactive,inactive,inactive,–,–
CC(C)(C)c1ccccc1,inactive,inactive,inactive,inactive,inactive,inactive,inactive,inactive,–,–
CCCCCCCCCCCCc1ccccc1O,inactive,inactive,inactive,inactive,inactive,inactive,inactive,inactive,–,–
CC(C)(C)NCC(O)c1cc(O)cc(O)c1 (centres undefined),inactive,inactive,inactive,inactive,inactive,inactive,inactive,inactive,–,–
CCCCOCCOC(=O)c1ccccc1C(=O)OCCOCCCC,inactive,inactive,inactive,inactive,inactive,inactive,inactive,inactive,–,–
O=C1CC2(CCCC2)CC(=O)N1CCCCN1CCN(c2ncccn2)CC1,inactive,inactive,inactive,inactive,inactive,inactive,inactive,inactive,–,–
Cc1scc2c1N(C(=O)CN1CCN(C)CC1)c1ccccc1NC2=O,inactive,inactive,inactive,inactive,inactive,inactive,inactive,inactive,–,–
CCOC(=O)C(C)C(C)=O (centres undefined),inactive,inactive,inactive,inactive,inactive,inactive,inactive,inactive,inactive,–
O=c1n(CC2CO2)c(=O)n(CC2CO2)c(=O)n1CC1CO1 (centres undefined),inactive,inactive,inactive,inactive,inactive,inactive,inactive,inactive,–,–
Cc1ccc(-c2cc(C(F)(F)F)nn2-c2ccc(S(N)(=O)=O)cc2)cc1,inactive,inactive,inactive,inactive,inactive,inactive,inactive,inactive,–,–
CC(C)(C)c1ccc(O)c(C(C)(C)C)c1,inactive,inactive,inactive,inactive,inactive,inactive,inactive,inactive,–,–
O=C1OC2(c3ccc(O)cc3Oc3cc(O)ccc32)c2ccccc21,3.16 µM [fluorescent] (active) and 2.82 µM [fluorescent] (active) and 3.98 µM [fluorescent] (active),inactive,3.55 µM [fluorescent] (active) and 3.98 µM [fluorescent] (active),inactive,inactive,inactive,3.16 µM [fluorescent] (active) and 2.82 µM [fluorescent] (active) and 3.55 µM [fluorescent] (active),inactive,–,–
Nc1nc(=S)c2[nH]cnc2[nH]1,inactive,inactive,inactive,inactive,inactive,inactive,inactive,inactive,–,–
CC(C)C(=O)c1c(C(C)C)nn2ccccc12,inactive,inactive,inactive,inactive,inactive,inactive,inactive,inactive,–,–
CC1COc2c(N3CCN(C)CC3)c(F)cc3c(=O)c(C(=O)O)cn1c23 (centres undefined),inactive,inactive,inactive,inactive,inactive,inactive,inactive,inactive,–,–
CC(=O)CC(C)=O,inactive,inactive,inactive,inactive,inactive,inactive,inactive,inactive,–,–
COC(=O)c1cccc(C(=O)OC)c1,inactive,inactive,inactive,inactive,inactive,inactive,inactive,inactive,–,–
CC(=O)OCCOCCOCCOC(C)=O,inactive,inactive,inactive,inactive,inactive,inactive,inactive,inactive,–,–
CCCCC/C=C/CC1CC(=O)OC1=O (centres undefined),inactive,inactive,inactive,inactive,inactive,inactive,inactive,inactive,–,–
NCCO,inactive,inactive,inactive,inactive,inactive,inactive,inactive,inactive,inactive,–

Compound,Potency [1],Potency [2],Potency [3],outcome [4],outcome [5],Potency [6],Potency [7],Potency [8],Potency [9],Potency [10]
Clc1ccc2c(c1)C(N1CCNCC1)=Nc1ccccc1O2,inactive,inactive,inactive,inactive,inactive,inactive,inactive,inactive,inactive,–
CCn1c2ccccc2c2cc(N)ccc21,inactive,inactive,inactive,inactive,inactive,inactive,inactive,inactive,–,–
CCCCCCC(O)CCCCCCCCCCC(=O)O (centres undefined),inactive,inactive,inactive,inactive,inactive,inactive,inactive,inactive,inactive,–
OCCOCCN1CCN(C(c2ccccc2)c2ccc(Cl)cc2)CC1 (centres undefined),inactive,inactive,inactive,inactive,inactive,inactive,inactive,inactive,–,–
CCCCCCCCCCCCCC[P+](CCCC)(CCCC)CCCC,inactive,inactive,inactive,inactive,inactive,inactive,inactive,inactive,–,–
Cc1c(O)cccc1C(=O)N[C@@H](CSc1ccccc1)[C@H](O)CN1C[C@H]2CCCC[C@H]2C[C@H]1C(=O)NC(C)(C)C,inactive,inactive,inactive,inactive,inactive,inactive,inactive,inactive,–,–
C1COC(NC(C2CC2)C2CC2)=N1,inactive,inactive,inactive,inactive,inactive,inactive,inactive,inactive,–,–
CC[C@@H](N)CO,inactive,inactive,inactive,inactive,inactive,inactive,inactive,inactive,–,–
O=Nc1ccc(Nc2ccccc2)cc1,inactive,inactive,inactive,inactive,inactive,inactive,inactive,inactive,–,–
Cc1cccc2n[nH]nc12,inactive,inactive,inactive,inactive,inactive,inactive,inactive,inactive,–,–
O=C(OCc1ccccc1)c1ccc(O)cc1,inactive,inactive,inactive,inactive,inactive,inactive,inactive,inactive,inactive,–
COC(c1ccccc1)(c1ccccc1)[C@H](Oc1nc(C)cc(C)n1)C(=O)O,inactive,inactive,inactive,inactive,inactive,inactive,inactive,inactive,inactive,–
CO[Si](OC)(OC)c1ccccc1,inactive,inactive,inactive,inactive,inactive,inactive,inactive,inactive,inactive,–
O=C(Oc1ccccc1)c1ccccc1O,inactive,inactive,inactive,inactive,inactive,inactive,inactive,inactive,inactive,–
O=C(O)CCc1ccccc1,inactive,inactive,inactive,inactive,inactive,inactive,inactive,inactive,inactive,inactive
CCCNC(C)C(=O)Nc1ccccc1C (centres undefined),inactive,inactive,inactive,inactive,inactive,inactive,inactive,inactive,inactive,–
CC(N)=O,inactive,inactive,inactive,inactive,inactive,inactive,inactive,inactive,inactive,–
CCCCCCCCCCCC[N+](C)(C)C,inactive,inactive,inactive,inactive,inactive,inactive,inactive,inactive,inactive,–
C=CC(=O)OCCCCCCCC,inactive,inactive,inactive,inactive,inactive,inactive,inactive,inactive,inactive,–
NC(N)=NC(=O)Cc1c(Cl)cccc1Cl,inactive,inactive,inactive,inactive,inactive,inactive,inactive,inactive,inactive,–
CC1=C(C=O)C(C)(C)CC=C1,inactive,inactive,inactive,inactive,inactive,inactive,inactive,inactive,inactive,–
CC(C)(C)c1cc(C(C)(C)C)c(O)c(C(C)(C)C)c1,inactive,inactive,inactive,inactive,inactive,inactive,inactive,inactive,inactive,–
[Cl][In]([Cl])[Cl],inactive,inactive,inactive,inactive,inactive,inactive,inactive,inactive,inactive,–
Cc1cc(C2(c3cc(C)c(O)cc3C)OS(=O)(=O)c3ccccc32)c(C)cc1O,inactive,inactive,inactive,inactive,inactive,inactive,inactive,inactive,inactive,–
Cc1cc(C(C)(C)C)c(O)c(C(C)(C)C)c1,inactive,inactive,inactive,inactive,inactive,inactive,inactive,inactive,inactive,–
C=CS(=O)(=O)O,inactive,inactive,inactive,inactive,inactive,inactive,inactive,inactive,inactive,inactive
